Measurements taken from PubChem BioAssay (NCI).
Compounds without any hit were thinned out: in the full panel of roughly 79,000, 15% have a hit. Calls of active or inactive are those of the source. Rule as the data show it: active = growth inhibition above about 70%; inactive = the rest.

Experiments:
[1] = NCI Yeast Anticancer Drug Screen. Data for the rad50 strain (AID 155);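 also: 0% = growth of vehicle-only cultures of the same strain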; details: S. cerevisiae rad50 strain growth inhibition; at 50.0 µM; stronger effect = higher value
Summary of the method: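 Inhibition values express reduced yeast growth in compound-treated cultures relative to vehicle-treated controls.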

[2] = NCI Yeast Anticancer Drug Screen. Data for the mec2-1 strain (AID 157); details: S. cerevisiae mec2-1 strain, at 50.0 µM, stronger effect = higher value
Summary of the method: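 Readout is yeast growth inhibition, normalised to vehicle-treated controls, in the mec2-1 strain exposed to compound.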

[3] = NCI Yeast Anticancer Drug Screen. Data for the sgs1 mgt1 strain (AID 161);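 also: 0% = growth of cultures given vehicle only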; details: S. cerevisiae sgs1 mgt1 strain, at 50.0 µM, stronger effect = higher value
Summary of the method: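 This yeast growth screen uses a strain with defined DNA-repair lesions; compound-treated growth is compared with vehicle-treated growth.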

[4] = NCI Yeast Anticancer Drug Screen. Data for the cln2 rad14 strain (AID 165);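 also: 0% = growth equal to vehicle treated cultures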; details: S. cerevisiae cln2 rad14 strain, at 50.0 µM, stronger effect = higher value
Summary of the method: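 Relative to vehicle controls, growth inhibition of compound-treated cln2 rad14 yeast was recorded.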

[5] = NCI Yeast Anticancer Drug Screen. Data for the bub3 strain (AID 167); details: S. cerevisiae bub3 mutant strain, at 50.0 µM, stronger effect = higher value
Summary of the method: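 Steps: expose the mutant yeast strain to compound; grow alongside vehicle-treated cultures; measure growth; express inhibition against the vehicle cultures.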

[6] = NCI Yeast Anticancer Drug Screen. Data for the mlh1 rad18 strain (AID 175); details: S. cerevisiae mlh1 rad18 strain growth inhibition; at 50.0 µM; stronger effect = higher value
Summary of the method: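 Test agents were incubated with a yeast strain of defined genotype (DNA damage repair defect). Inhibition of growth was derived by comparison with vehicle-exposed cultures.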

Measured: growth inhibition

COC(=O)C1(C)CCCC2(C)C1CCC13OC1C1(C(C)C)OC1CC23 (configuration not stated)
inactive: [1] 5.1% | [2] -20.6% | [3] 11.1% | [4] -26.4% | [5] -3% | [6] 8.2%

Cn1ncc2c(NN)nc(Cl)nc21
inactive: [1] 8.6% | [2] -18.7% | [3] -4.55% | [4] -18.4% | [5] -14.8% | [6] 7%

CCCC1(c2ccccc2)OCC(CO)O1 (configuration not stated)
inactive: [1] 15% | [2] 9.35% | [3] -17.4% | [4] 6.4% | [5] 4.1% | [6] 4.25%

CC1COC2(CCCCC2)O1 (configuration not stated)
inactive: [1] -25.2% | [2] -3.45% | [3] -44.1% | [4] -37% | [5] -14.8% | [6] -26.1%

c1ccc(B2Nc3ccccc3O2)cc1
inactive: [1] 18.1% | [2] 7.05% | [3] 5.3% | [4] 18.4% | [5] 43% | [6] 39.5%

N#C/C=C(\N)C(C#N)C#N
inactive: [1] -4.85% | [2] -25.9% | [3] -3.15% | [4] 6.75% | [5] -3.6% | [6] 4.8%

COC(=O)OCC1OC(OC(C)=O)C2OC(=O)OC12 (configuration not stated)
inactive: [1] 8.55% | [2] -16.9% | [3] -16.7% | [4] 5.45% | [5] 2.35% | [6] -3.15%

O=C1c2ccccc2-c2nc(-c3cccs3)cc3c2c1nc1ccccc13
inactive: [1] 41.2% | [2] 21.4% | [3] 29.1% | [4] 21.9% | [5] 25% | [6] 36.2%

CCc1cc2c(c3c1CCCC3=O)CC1(Cc3ccc(C(=O)OC)cc3C1)C2 (configuration not stated)
inactive: [1] -8.05% | [2] -28.9% | [3] -7.6% | [4] -20.6% | [5] -8.95% | [6] -39.7%

O=C(c1ccccc1)c1cccnc1
inactive: [1] -10.6% | [2] -18.3% | [3] -17.4% | [4] -25.1% | [5] -45.2% | [6] -35.4%

O=C(NC1C=Nc2ccc([N+](=O)[O-])cc2NC1=O)c1ccc(Cl)cc1 (configuration not stated)
inactive: [1] 13.2% | [2] 7.8% | [3] 7.35% | [4] -18% | [5] -1.85% | [6] -8.5%

O=S(=O)(c1ccccc1)C1C2CCC(O2)C1S(=O)(=O)c1ccccc1 (configuration not stated)
inactive: [1] 19.4% | [2] 7.8% | [3] 15.7% | [4] 30.9% | [5] 29.6% | [6] 10.1%

Cc1ccnc2[nH]c(-c3cccc(Cl)c3)cc(=O)c12
inactive: [1] -23.4% | [2] -18.6% | [3] -41% | [4] -33% | [5] -24.8% | [6] -58.5%

CSc1ccc(NC(=O)Nc2cc(C)c(C)cc2C)cc1
inactive: [1] 16.6% | [2] 2.1% | [3] 6.75% | [4] 21.4% | [5] 14.5% | [6] 2.85%

COc1cc(/C=N/N2CC(=O)N(c3ccccc3)CC2=O)cc(OC)c1
inactive: [1] -469% | [2] 18.1% | [3] 23.7% | [4] 7.1% | [5] 10.8% | [6] 13.1%

CC(NCCNC(C)c1ccccc1)c1ccccc1 (configuration not stated)
inactive: [1] 6.65% | [2] -22.3% | [3] -1.25% | [4] -35.1% | [5] 1.85% | [6] 8.45%

COc1ccccc1CNCCCCCNCCCCCCCCCCNCCCCCNCc1ccccc1OC
inactive: [1] -32.4% | [2] -11.1% | [3] -27.9% | [4] -9.1% | [5] -22% | [6] -36.5%

Cc1ccccc1NC(=O)c1ccc(C(=O)Nc2ccccc2C)cc1
inactive: [1] 11% | [2] -10.8% | [3] 9.2% | [4] 7.8% | [5] 1.05% | [6] 35.9%

COc1ccc(CC2COC(=O)C2Cc2ccc(OC)c(OC)c2)cc1OC (configuration not stated)
inactive: [1] 6.35% | [2] 5.95% | [3] -17.6% | [4] -11.6% | [5] 8.1% | [6] 12.8%

Cc1cc(C(=O)c2ccccc2)ccc1[N+](=O)[O-]
inactive: [1] 23.1% | [2] -11% | [3] -7.35% | [4] -0.5% | [5] -0.65% | [6] 7.1%

c1coc(CNc2ncnc3nccnc23)c1
inactive: [1] -16.9% | [2] -4.35% | [3] -15.6% | [4] -20.2% | [5] -32.5% | [6] -4.45%

O=[N+]([O-])c1ccccc1S(=O)(=O)c1ccccc1[N+](=O)[O-]
inactive: [1] -26.4% | [2] -9.45% | [3] -14.1% | [4] -10% | [5] -1.5% | [6] -21%

Nc1ccn(C2OC(COP(=O)(O)O)C(O)C2O)c(=O)n1 (configuration not stated) (tested in a mixture with another compound)
inactive: [1] -3.8% | [2] -4.25% | [3] -0.75% | [4] -44.4% | [5] 1.15% | [6] 14.1%

O=C(O)CCc1nc(-c2ccccc2-n2cccc2)no1
inactive: [1] -43.8% | [2] -36.1% | [3] -30.4% | [4] 38.2% | [5] -15.4% | [6] 8.2%

CC1(C)CC(=O)C(N=Nc2ccccc2)=C(O)C1
inactive: [1] 0.7% | [2] 2.3% | [3] -2.55% | [4] -49.4% | [5] 24.2% | [6] -0.75%

CSc1nc(NCc2ccc(Cl)cc2)c2[nH]c(C)nc2n1
inactive: [1] 7.7% | [2] -13.6% | [3] 18.4% | [4] -3% | [5] 20.1% | [6] 6.45%

O=C1NC2(CCCCC2)C(=O)N1CCN1C(=O)NC2(CCCCC2)C1=O
inactive: [1] 6.7% | [2] 4.2% | [3] -1.8% | [4] 8.85% | [5] -14.3% | [6] -10.5%

CCC(=O)n1cc2ccc([N+](=O)[O-])cc2n1
inactive: [1] 1.35% | [2] 1.35% | [3] -4% | [4] -57.8% | [5] 13.2% | [6] -3.05%

NC(=O)CNC(=O)[C@@H]1C[C@@H](OCCC(=O)O)CN1C(=O)OCc1ccccc1
inactive: [1] -32.2% | [2] -8.75% | [3] -24.5% | [4] 4.1% | [5] 14.5% | [6] 4.95%

Nc1cc2c3c(cccc3c1Br)C(=O)NC2=O
active: [1] 85.2%
inactive: [2] 14.6% | [3] 35.5% | [4] 12.1% | [5] 15.3% | [6] 15.8%

CNC(=O)c1ccccc1C
inactive: [1] -1.15% | [2] -6% | [3] -6.9% | [4] -33.3% | [5] 6.55% | [6] 0.35%

NC(=O)N=P(c1ccccc1)(c1ccccc1)c1ccccc1
inactive: [1] -9.9% | [2] 12.6% | [3] -6% | [4] 7.75% | [5] 3% | [6] -12.9%

O=Cc1ccc(-c2ccc([N+](=O)[O-])cc2)o1
inactive: [1] 3.7% | [2] 9% | [3] -9.5% | [4] -7.8% | [5] -0.3% | [6] 3.6%

O=C(Nc1ccc(Cl)cc1[N+](=O)[O-])Oc1ccc(C(=O)OCc2ccccc2)cc1
active: [1] 76.3% | [2] 75.1% | [3] 71.5% | [5] 84.2% | [6] 78.1%
inactive: [4] 48.5%

CCOc1cccc(N)c1
inactive: [1] -69.2% | [2] -20.7% | [3] -55.5% | [4] -51% | [5] -41.7% | [6] -80.2%

CCN(C(=O)CCl)c1ccccc1
inactive: [1] 15% | [2] 0.35% | [3] -0.1% | [4] -12.6% | [5] -7.25% | [6] 14.2%

CC1(OC(=O)Nc2ccccc2)CCCCC1
inactive: [1] 5.75% | [2] -0.8% | [3] 0.9% | [4] 3.55% | [5] 3.55% | [6] -9.95%
